# Compounds with a hit are over-represented: about 2.4% of the library has one in this group of screens.
# D2 PAM-1: positive allosteric modulators of human D2 dopamine receptor; potentiation, % at 10 µM; 0.34% of 340,000 active; P14416; HEK293 T-REx D2, calcium flux, EC20 dopamine potentiation;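 active = potentiation over 3 SD above the plate norm, cut at about 30% in these data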; note: 0% is about no effect
# Target sequence (P14416 whole entry, looked up): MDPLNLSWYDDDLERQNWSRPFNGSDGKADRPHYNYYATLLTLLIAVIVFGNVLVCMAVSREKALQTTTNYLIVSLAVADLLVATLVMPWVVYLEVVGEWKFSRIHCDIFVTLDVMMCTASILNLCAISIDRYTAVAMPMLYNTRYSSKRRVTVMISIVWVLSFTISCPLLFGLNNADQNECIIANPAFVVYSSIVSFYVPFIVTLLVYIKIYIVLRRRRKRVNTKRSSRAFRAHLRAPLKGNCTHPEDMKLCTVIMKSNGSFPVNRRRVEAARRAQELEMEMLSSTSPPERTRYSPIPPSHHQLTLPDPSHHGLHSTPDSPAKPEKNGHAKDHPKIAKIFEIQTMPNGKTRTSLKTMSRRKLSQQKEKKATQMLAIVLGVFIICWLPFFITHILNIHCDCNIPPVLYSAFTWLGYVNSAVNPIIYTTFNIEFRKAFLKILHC
#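 Primary screen. Calcium kinetics in induced HEK293 T-REx D2 cells: compound pre-addition 180 s, EC20 dopamine, 180 s more.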
# D2 ag-1: D2 dopamine receptor (human) agonism | P14416 | HEK293 T-REx D2 cells, calcium flux agonist mode | activation, % at 2 µM | 0.53% of 340,000 active;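 active = activation over 3 SD above normal in the single-dose calcium agonist read, cut at about 30% in these data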; note: 0% is about no effect
#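 Agonism is scored from calcium flux in a force-coupled, inducible HEK293 cell line expressing D2, read kinetically for 180 s after compound addition against dopamine controls.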
# D2 PAM-2: positive allosteric modulators of human D2 dopamine receptor; DiscoveRx D2 beta-arrestin cells, luminescence, 90 min; 100% = 57 uM dopamine signal; P14416; potentiation, % (concentration not given with the values); 0.23% of 360,000 active; AID 624464; in the data active = potentiation above about 50%; inconclusive = mostly about 30% to 49%
#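 PathHunter D2 cells, attached overnight at 37 deg C, received compound in DMSO plus dopamine at EC20 (50 nM final) for 90 min at 37 deg C. Beta-arrestin recruitment was read as luminescence after 1 h with detection reagent at ambient temperature.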
# D2 ag-2: activates the human D2 dopamine receptor. 0.084% of 360,000 active. DiscoveRx PathHunter D2 beta-arrestin, luminescence, 90 min; 100% = 57 uM dopamine signal. activation, % (concentration not given with the values); in the data active = activation above about 40%; inconclusive = between about 15% and that limit
#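 Agonist mode: compounds alone added to overnight-plated D2 PathHunter cells for 90 min at 37 C, with 57 uM final dopamine (EC100) defining full response. Beta-arrestin recruitment detected by chemiluminescent reagent, read after 1 h at ambient temperature.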
# D2 antag: antagonizes the human D2 dopamine receptor | P14416 | HEK293 TREx D2 cells, calcium flux, dopamine EC80 | inhibition, % at 10 µM | 2% of 340,000 active; in the data active = inhibition above about 30%; inactive = below that, where a call was filed; note: 0% is about no effect
#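 Cells plated overnight at 30 C with tetracycline; no-wash calcium dye, 30–90 min RT; 10 s baseline; compound pinned; 180 s read; EC80 dopamine added; another 180 s read.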
# * = called active by the depositor; u = inconclusive; x = not tested or not shown.
SMILES,D2 PAM-1,D2 ag-1,D2 PAM-2,D2 ag-2,D2 antag
COc1ccc(S(=O)(=O)N2CCN(c3ccccc3)CC2)cc1OC,x,x,7,2,x
CC(O)CNCCCOc1ccc(Cl)cc1C(C)(C)C (stereo unspecified),-14,1,-13,1,-18
Cc1ccc(NC(=O)COc2cccc3c2OC(C)(C)C3)c(O)c1,-3,-1,-13,-2,30*
CCC1(c2ccccc2)NC(=O)N(CC(=O)Nc2cc(S(=O)(=O)N3CCCCCC3)ccc2OC)C1=O (stereo unspecified),x,x,63*,8,x
Clc1ccccc1OCCN1CCC(Cc2ccccc2)CC1,-20,0,-14,1,63*
CCCN1Cc2cccc(C(=O)Nc3cccc(C(=O)OCC)c3)c2C1=O,3,1,x,x,x
Cc1ccccc1-c1noc(C23CC4CC(CC(C4)C2)C3)n1,-26,1,-9,-1,75*
COc1ccc2c(c1)CCC1C2=NN(/C(C)=C\C(C)=O)C1c1ccc(F)cc1 (stereo unspecified),-2,1,8,u,-3
COc1cc(N)c(Cl)cc1C(=O)OCC(=O)N1CCCC1,-12,1,-9,-13,32*
Cc1cccc(-n2c(=O)c3c(n4cnnc24)-c2ccccc2CC32CCCCC2)c1,41*,0,-2,-2,31*
CCc1nc(Nc2ccc(OC)cc2OC)c2oc3ccccc3c2n1,12,-1,8,1,9
Cn1c(=O)n(CCCOc2ccc(Br)cc2)c2ccccc21,-19,1,-27,-2,32*
Cc1cc(OCC(=O)OCC(=O)NCc2cccs2)ccc1Cl,x,x,-2,-3,x
COc1ccc(Br)cc1CN1CCCC(C(=O)N2CCCCCC2)C1 (stereo unspecified),-6,1,-35,-4,32*
COc1cccc(C(=O)NC2CC3CCCC(C2)N3Cc2ccc(F)cc2)c1 (stereo unspecified),x,x,-22,-1,x
CC1CCN(S(=O)(=O)c2ccc(NC(=O)CN3CCN(C)CC3)cc2)CC1,8,0,-3,0,12
O=C(CCS(=O)(=O)Cc1ccc(Cl)cc1)NCCCN1CCN(c2ccccc2F)CC1,23,0,3,2,1
Cc1ccc(S(=O)(=O)N2CCCCC2)cc1NC(=O)COC(=O)c1c(F)cccc1F,31*,-1,12,-5,6
Cc1cc(NC(=O)CCc2ccc(-c3ccccc3)o2)no1,-16,0,-19,-6,33*
CC(C)(C)c1ccc(OC(=O)N2CCOCC2)cc1,-5,0,-3,3,32*
CCc1ccc(S(=O)(=O)Nc2ccc(N3CCN(C)CC3)cc2)cc1,-20,1,-23,1,75*
COc1ccc(CC(=O)N/N=C/c2ccc(-c3ccc(F)cc3)o2)cc1OC,-17,40*,-8,1,4
CCOc1ccc(N=C2NC(=O)S/C2=C\c2ccc(Cl)cc2)cc1,-11,0,-34,-4,-5
COC(=O)c1ccc(C)c(NC(=O)c2ccc(CN3CCc4ccccc4C3)cc2)c1,-29,22,-26,-8,78*
O=[N+]([O-])c1ccc(Cl)c(S(=O)(=O)Nc2ccc(-c3ccc(N4CCOCC4)nn3)cc2)c1,-9,0,-3,0,-10
SMILES,D2 PAM-1,D2 ag-1,D2 PAM-2,D2 ag-2,D2 antag
COc1cc(C(=O)NC(C)c2ccc(-n3ccnc3)cc2)cc(OC)c1C (stereo unspecified),31*,-1,-21,-3,8
O=C(CN1C(=O)CSc2ccc(S(=O)(=O)N3CCOCC3)cc21)NCCCN1CCc2ccccc2C1,-20,1,-21,0,47*
CN1CCN(c2oc(-c3ccccc3Cl)nc2S(=O)(=O)c2ccccc2)CC1,-21,1,-50,-4,79*
COc1ccc(Cn2ccc3nc(C)c(C(=O)N4CCN(c5ccccc5F)CC4)cc3c2=O)cc1,-4,0,x,x,x
c1ccc(-c2cc3n(c2)CCc2ccccc2-3)cc1,-4,1,5,1,33*
C=CCc1cc(Cl)ccc1OCCNCCCOC,-33,1,-16,-1,37*
Cc1cccc(NC(=S)NC(C)CCc2ccccc2)c1 (stereo unspecified),-21,0,-4,-3,-14
CC(=O)N1CCc2nc3sc(C(=O)c4ccc(F)cc4)c(N)c3c(C(F)(F)F)c2C1,-1,14,x,x,x
CCN(CC)CCOC(=O)c1ccc(NC(=O)CSc2nnc(-c3cccs3)n2CC)cc1,x,x,74*,13,x
O=C(c1cccc(C(F)(F)F)c1)C1CCCN(Cc2cccn2-c2ncccn2)C1 (stereo unspecified),-9,-1,-7,0,32*
O=c1c2c([N+](=O)[O-])cc([N+](=O)[O-])cc2sn1Cc1ccccc1,x,x,8,-7,x
O=C(O)CCC(=O)Nc1ccc(C(=O)N2CCCCC2)cc1,33*,-1,-10,-3,6
COc1ccccc1C(=O)N1CCN(Cc2nc3cc([N+](=O)[O-])ccc3n2C)CC1,-4,0,-10,-4,36*
CCc1ccccc1NC(=O)Cn1nnc(-c2nc(-c3ccncc3)no2)c1N,-1,1,x,x,x
Cc1nn(-c2ccccc2)c(N)c1C(O)(CSc1nccn1C)C(F)(F)F (stereo unspecified),0,0,6,0,37*
CCNc1nc(NCC)nc(N/N=C/c2ccc(N(C)C)cc2)n1,-2,0,-9,-1,-22
Cc1ccc(CCNC(=O)Cn2c(-c3cccs3)cc3ccccc32)cc1,-12,0,x,x,x
O=C(Nc1ccc(N2CCN(C(=O)c3ccco3)CC2)cc1)c1ccc([N+](=O)[O-])cc1Cl,-4,1,-3,5,-1
O=C(Nc1ccnn1C1CCN(Cc2ccccc2OCCO)CC1)c1cccc(F)c1,-13,1,-33,0,40*
O=C(Nc1cccc(C(F)(F)F)c1)C1Cc2c(-c3ccccc3Oc3ccccc3)ccnc2O1 (stereo unspecified),x,x,0,5,x
O=C(NC1CCCC1)c1cc(-c2ccccc2Cl)on1,-13,-1,-16,3,50*
CCOc1ccc(C(=O)N2CCN(C(=O)c3ccco3)CC2)cc1OCC,6,0,9,2,-3
CCc1ccc(CNc2ncnc3onc(-c4ccc(Cl)cc4)c23)cc1,6,2,x,x,x
O=C(CCC(=O)Nc1ccc(Br)cc1)N/N=C/c1ccc(O)cc1,-23,-1,-23,-4,33*
CCCCN(C(=O)CCC(=O)Nc1cc(C)on1)C(C(=O)NC(C)(C)C)c1ccccc1Cl (stereo unspecified),x,1,-4,0,3
Cc1ccccc1N1CCN(Cc2c[nH]c3ccccc23)CC1,-19,0,-19,-4,40*
CC(=O)N1CCc2cc(S(=O)(=O)CCC(=O)NCCc3ccc(Cl)cc3)ccc21,4,-2,-7,-1,4
O=C(Nc1ccccc1C(=O)O)c1cccc(NS(=O)(=O)c2ccc(Br)cc2)c1,x,x,82*,3,x

# High-throughput results as filed in PubChem.
